# Measured values as given in PubChem BioAssay (NCATS).
# Where “and” joins values, the source holds several entries; their conditions need not be identical. Identical values can stand only once. Results filed as inconclusive are left out. A call without a number means that no potency is given here. Calls of active or inactive are those of the source. Calls come from the whole dose curve; as a rule, active = well fitted inhibition curve with a large enough effect; inconclusive = small, poorly fitted or top-dose-only effect; inactive = flat fitted curve, though single readings scatter.
# Tested on: not listed separately
# Assay: qHTS Assay for Lipid Storage Modulators (AID 1519)
# Settings: Drosophila S3 cells, BODIPY lipid droplet/cell ratio, laser cytometry; measured here: lipid channel max response; cells loaded with oleic acid
# Summary of the method: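 Cells seeded at 5,000 per well were treated with compounds over a concentration series and loaded with oleic acid (400 uM, as added). Lipid droplet fluorescence (488 nm excitation, 500-530 nm channel) was read by laser-scanning cytometry and normalized to 20 uM Triacsin C.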
row,Structure (SMILES),max response
1,CO[C@@]1(NC(=O)CSCC#N)C(=O)N2C(C(=O)O)=C(CSc3nnnn3C)CS[C@@H]21,-28.4%
2,CC(=O)Oc1cc(C(C)C)c(OCCN(C)C)cc1C,-5.49%
3,NC(=O)N1c2ccccc2C=Cc2ccccc21,-5.44%
4,Nc1c2c(nc3ccccc13)CCCC2O (configuration not stated),13.3% and -15.3%
5,c1cc(CN2CCCCC2)cc(OCCCNc2nc3ccccc3s2)c1,13%
6,Cc1nc2sccn2c(=O)c1CCN1CCC(=C(c2ccc(F)cc2)c2ccc(F)cc2)CC1,25.6%
7,CNC1(C)C2CCC(C2)C1(C)C (configuration not stated),47.5%
8,COc1cc(C(=O)OCCCN2CCCN(CCCOC(=O)c3cc(OC)c(OC)c(OC)c3)CC2)cc(OC)c1OC,8.49%
9,Cc1nc2ccccn2c(=O)c1CCN1CCC(C(=O)c2ccc(F)cc2)CC1,24.1%
10,OC(CCN1CCCCC1)(c1ccccc1)C1CCCCC1 (configuration not stated),-6.71%
11,CCN(CC)CCNC(=O)c1ccc(NC(C)=O)cc1,6.2% and -12.1%
12,COc1cc(Cc2cnc(N)nc2N)cc(OC)c1OC,-5.27%
13,CCOC(=O)C1=C(C)NC(C)=C(C(=O)OC)C1c1cccc([N+](=O)[O-])c1 (configuration not stated),-4.4%
14,O=c1[nH]c(=O)n([C@H]2C[C@H](O)[C@@H](CO)O2)cc1Br,1.8% and -25.8%
15,c1ccc2c(c1)CCCC2C1=NCCN1 (configuration not stated),18.8% and -24.9%
16,CCN1CCc2nc(N)oc2CC1,-7.55%
17,CC(=O)OC(C)C[N+](C)(C)C (configuration not stated),29.3%
18,COCCOC(=O)C1=C(C)NC(C)=C(C(=O)OC(C)C)C1c1cccc([N+](=O)[O-])c1 (configuration not stated),26.9% and 56.5%
19,FC(F)(F)c1ccccc1-n1ccnc1,25.3%
20,C[N+](C)(C)CCOC(N)=O,11.4%
21,Fc1ccc(C(c2ccc(F)cc2)N2CCN(C/C=C/c3ccccc3)CC2)cc1,15.1%
22,NC/C=C/C(=O)O,13.9%
23,CC(C)COCC(CN(Cc1ccccc1)c1ccccc1)N1CCCC1 (configuration not stated),26.2%
24,COCCc1ccc(OCC(O)CNC(C)C)cc1 (configuration not stated),-15.7%
25,OCCN1CCN(CCCN2c3ccccc3C=Cc3ccccc32)CC1,45.9%
26,CC(N=C(NC#N)Nc1ccncc1)C(C)(C)C (configuration not stated),14.8% and -22.8%
27,CCCN(CCC)C(=O)C(CCC(=O)O)NC(=O)c1ccccc1 (configuration not stated),23.3%
28,CCN1CCC[C@H]1CNC(=O)c1c(O)c(Cl)cc(Cl)c1OC,12.8% and 10.2%
29,CC(C(=O)O)c1ccc(CC2CCCC2=O)cc1 (configuration not stated),-27%
30,O=C1NCN(c2ccccc2)C12CCN(CCCC(c1ccc(F)cc1)c1ccc(F)cc1)CC2,-26.6%

# Biological target: DNA repair nuclease/redox regulator APEX1 (Homo sapiens) (UniProt P27695)
# Assay: qHTS Validation Assay for Inhibitors of the Human Apurinic/apyrimidinic Endonuclease 1 (APE1) (AID 1705;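 note: TAMRA fluorescence gain over two minutes as APE1 cuts a quenched THF abasic duplex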)
# Settings: purified APE1 endonuclease activity, fluorescence, titration; series mostly up to 57.1 µM
# Summary of the method: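 Read-out: TAMRA fluorescence (525 nm ex, 598 nm em) from cleavage of a quenched THF abasic-site duplex, 50 nM final; activity taken as intensity change between third and first of three reads 60 s apart.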
# Chain of DNA repair nuclease/redox regulator APEX1 (Homo sapiens) (P27695 whole entry, looked up): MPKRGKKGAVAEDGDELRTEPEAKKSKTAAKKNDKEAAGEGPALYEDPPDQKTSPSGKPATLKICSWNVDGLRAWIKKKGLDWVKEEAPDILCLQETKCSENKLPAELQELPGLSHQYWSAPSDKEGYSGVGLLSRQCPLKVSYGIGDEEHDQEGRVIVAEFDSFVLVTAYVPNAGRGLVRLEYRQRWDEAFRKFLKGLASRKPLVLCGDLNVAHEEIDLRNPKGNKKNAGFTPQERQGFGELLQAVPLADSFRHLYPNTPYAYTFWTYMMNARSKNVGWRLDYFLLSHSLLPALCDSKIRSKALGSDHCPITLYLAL
row,Structure (SMILES),Potency
1,CO[C@@]1(NC(=O)CSCC#N)C(=O)N2C(C(=O)O)=C(CSc3nnnn3C)CS[C@@H]21,inactive
2,CC(=O)Oc1cc(C(C)C)c(OCCN(C)C)cc1C,inactive
3,NC(=O)N1c2ccccc2C=Cc2ccccc21,inactive
4,Nc1c2c(nc3ccccc13)CCCC2O (configuration not stated),inactive
5,c1cc(CN2CCCCC2)cc(OCCCNc2nc3ccccc3s2)c1,inactive
6,Cc1nc2sccn2c(=O)c1CCN1CCC(=C(c2ccc(F)cc2)c2ccc(F)cc2)CC1,inactive
7,CNC1(C)C2CCC(C2)C1(C)C (configuration not stated),inactive
8,COc1cc(C(=O)OCCCN2CCCN(CCCOC(=O)c3cc(OC)c(OC)c(OC)c3)CC2)cc(OC)c1OC,inactive
9,Cc1nc2ccccn2c(=O)c1CCN1CCC(C(=O)c2ccc(F)cc2)CC1,inactive
10,OC(CCN1CCCCC1)(c1ccccc1)C1CCCCC1 (configuration not stated),inactive
11,CCN(CC)CCNC(=O)c1ccc(NC(C)=O)cc1,inactive
12,COc1cc(Cc2cnc(N)nc2N)cc(OC)c1OC,inactive
13,CCOC(=O)C1=C(C)NC(C)=C(C(=O)OC)C1c1cccc([N+](=O)[O-])c1 (configuration not stated),inactive
14,O=c1[nH]c(=O)n([C@H]2C[C@H](O)[C@@H](CO)O2)cc1Br,inactive
15,c1ccc2c(c1)CCCC2C1=NCCN1 (configuration not stated),inactive
16,CCN1CCc2nc(N)oc2CC1,inactive

row,Structure (SMILES),Potency
1,CC(=O)OC(C)C[N+](C)(C)C (configuration not stated),inactive
2,COCCOC(=O)C1=C(C)NC(C)=C(C(=O)OC(C)C)C1c1cccc([N+](=O)[O-])c1 (configuration not stated),inactive
3,FC(F)(F)c1ccccc1-n1ccnc1,inactive
4,C[N+](C)(C)CCOC(N)=O,inactive
5,Cc1scc2c1N(C(=O)CN1CCN(C)CC1)c1ccccc1NC2=O,inactive
6,Fc1ccc(C(c2ccc(F)cc2)N2CCN(C/C=C/c3ccccc3)CC2)cc1,inactive
7,COc1ccc(CN(CCN(C)C)c2ccccn2)cc1,inactive
8,NC/C=C/C(=O)O,inactive
9,CC(C)COCC(CN(Cc1ccccc1)c1ccccc1)N1CCCC1 (configuration not stated),inactive
10,COCCc1ccc(OCC(O)CNC(C)C)cc1 (configuration not stated),inactive
11,OCCN1CCN(CCCN2c3ccccc3C=Cc3ccccc32)CC1,inactive
12,CC(N=C(NC#N)Nc1ccncc1)C(C)(C)C (configuration not stated),inactive
13,CCCN(CCC)C(=O)C(CCC(=O)O)NC(=O)c1ccccc1 (configuration not stated),inactive
14,CCN1CCC[C@H]1CNC(=O)c1c(O)c(Cl)cc(Cl)c1OC,inactive
15,CC(C(=O)O)c1ccc(CC2CCCC2=O)cc1 (configuration not stated),inactive
16,O=C1NCN(c2ccccc2)C12CCN(CCCC(c1ccc(F)cc1)c1ccc(F)cc1)CC2,inactive
